Laboratory results as given in the supplement of paper PMC13380429.

System: Vero E6 infected with SARS-CoV-2
Assay: inhibition of SARS-CoV-2 cytopathic effect; higher = more antiviral protection, active = above 15
Settings: 48 h

Measured: inhibition of SARS-CoV-2 cytopathic effect

O=C(CC1NCCCC1O)Cn1cnc2cc(Br)c(Cl)cc2c1=O (stereo not given) [halofuginone]
inactive: 1 nM -3.21% | 8.33 nM -1.77% | 100 nM -2.82% | 833.33 nM 12.3% | 10000 nM -13.9%

C[C@]1(COc2ccc(N3CCC(Oc4ccc(OC(F)(F)F)cc4)CC3)cc2)Cn2cc([N+](=O)[O-])nc2O1 [delamanid]
inactive: 1 nM -0.82% | 8.33 nM 0.01% | 100 nM -1.12% | 833.33 nM 2.83% | 10000 nM 1.84%

CC(C)(C)c1ccc2cc(C#N)c(C#N)cc2c1
inactive: 1 nM 0.02% | 8.33 nM 1.71% | 100 nM -1.56% | 833.33 nM 0.05% | 10000 nM -3.93%

COc1ccc2c(OCc3nnc4ccc(-c5ccccc5)nn34)ccnc2c1
inactive: 1 nM 1.19% | 8.33 nM -0.48% | 100 nM 0.42% | 833.33 nM -0.17% | 10000 nM 1.81%

CCCCCOc1ccc(-c2cc(-c3ccc(C(=O)N[C@H]4C[C@@H](O)[C@@H](O)NC(=O)[C@@H]5[C@@H](O)[C@@H](C)CN5C(=O)[C@H]([C@H](O)CC(N)=O)NC(=O)[C@H]([C@H](O)[C@@H](O)c5ccc(O)c(OS(=O)(=O)O)c5)NC(=O)[C@@H]5C[C@@H](O)CN5C(=O)[C@H]([C@@H](C)O)NC4=O)cc3)no2)cc1 [micafungin]
inactive: 1 nM -6.42% | 8.33 nM -5.65% | 100 nM -5.9% | 833.33 nM -3.13% | 10000 nM 4.81%

Cl/C(=C\n1cncn1)c1ccc(Cl)cc1Cl [loreclezole]
inactive: 1 nM 0.42% | 8.33 nM -1.72% | 100 nM -2.63% | 833.33 nM -0.72% | 10000 nM -1.41%
